Shown are actives, neighbours in structure and some others; about 1.3% of the full set was active somewhere.
Beta2AR agonist – human beta-2 adrenergic receptor agonism by FAP; response, % (test concentration not listed); AID 504454; Am2.2-beta2AR cells, FAP receptor internalization, flow cytometry; 0.43% of 340,000 active;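 active = response above a set limit, near 3 SD of response in nonfluorescent compounds, cut at about 42% in these data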
A1 inh – inhibitors of the anti-apoptotic protein A1, read as caspase activation | MEF A1-2A-BIM cells, Caspase-Glo 3/7 luminescence, 3 h; percent of clofoctol response, vehicle zero | caspase activation, % (test concentration not listed) | 0.066% of 330,000 active | AID 2462;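 active = over half of replicate activation scores above 10%, or exactly half above 10 with the replicate mean above 10; inconclusive = replicate mean below 10 yet half the replicates above 10; inactive = over half of replicates below 10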
GRK2 aptamer HTS – blocks RNA aptamer binding to human GRK2; bead flow cytometry, FAM-aptamer displacement from GRK2; inhibition of aptamer binding, % at 10 µM; 0.59% of 330,000 active; AID 488847;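 active = inhibition of aptamer binding above 40%, roughly 3 SD of noise, on plates passing a quality check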;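 note: median bead fluorescence of bound FAM aptamer so fluorescent compounds give negative values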
Target sequence (P25098 whole entry, looked up): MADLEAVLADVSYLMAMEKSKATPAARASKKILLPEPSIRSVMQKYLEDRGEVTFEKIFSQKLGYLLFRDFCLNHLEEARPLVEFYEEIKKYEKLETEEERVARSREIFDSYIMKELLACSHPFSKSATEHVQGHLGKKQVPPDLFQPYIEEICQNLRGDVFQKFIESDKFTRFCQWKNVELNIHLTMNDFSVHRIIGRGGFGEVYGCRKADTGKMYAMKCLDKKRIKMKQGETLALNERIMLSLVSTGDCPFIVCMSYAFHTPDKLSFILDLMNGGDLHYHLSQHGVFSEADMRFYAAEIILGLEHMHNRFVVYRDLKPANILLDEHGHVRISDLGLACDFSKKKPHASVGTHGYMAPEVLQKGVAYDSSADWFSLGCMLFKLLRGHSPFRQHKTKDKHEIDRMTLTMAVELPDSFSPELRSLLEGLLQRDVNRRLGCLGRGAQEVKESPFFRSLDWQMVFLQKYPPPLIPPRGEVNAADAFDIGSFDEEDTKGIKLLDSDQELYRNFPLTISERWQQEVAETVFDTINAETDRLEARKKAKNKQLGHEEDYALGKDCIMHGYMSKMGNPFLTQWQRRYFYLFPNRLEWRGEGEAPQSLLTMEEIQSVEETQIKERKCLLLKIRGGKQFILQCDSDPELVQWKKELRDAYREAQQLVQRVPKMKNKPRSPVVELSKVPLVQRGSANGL
VLA-4 inh – inhibition in a human VLA-4 binding assay | VLA-4 expressing cells, ligand binding flow cytometry | inhibition, % (about 7 µM as worked out from the volumes in the protocol) | 0.2% of 330,000 active | AID 2557; in the data active = inhibition above about 50%
NTR1 agonist – activates human neurotensin receptor 1; NTR1-U2OS beta-arrestin-GFP spot imaging, agonist mode; activation, % at 20 µM; 0.17% of 330,000 active;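 active = activation at or above 40% of the spot to cytoplasm intensity ratio, with at least 20 cells analyzed; inconclusive = wells under 20 cells, flagged as cytotoxic or low count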;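 note: 0% = DMSO without peptide and 100% = 100 nM NTR1 peptide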
NTR1 ag confirm – NTR1 (human) agonism, confirmed | shares compounds with NTR1 agonist | NTR1-U2OS beta-arrestin-GFP translocation imaging | activation, % at 20 µM | 38% of 480 active | AID 504550;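 active = mean activation at 20 µM of at least 40%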;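 note: 0% = DMSO without peptide and 100% = 100 nM NTR1 peptide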
* marks the source's active call; other numbers are inactive results.

How did O=C(COc1ccccc1[N+](=O)[O-])Nc1ccc(NC(=O)c2cc3ccccc3o2)cc1 do in these assays?
Beta2AR agonist: 12; A1 inh: 7.5*; GRK2 aptamer HTS: 0; VLA-4 inh: -8; NTR1 agonist: 40*; NTR1 ag confirm: 36

What do the screens show for `COc1ccc(CNCC(O)COc2ccc(C(C)(C)c3ccccc3)cc2)cc1` (stereo unspecified)?
Beta2AR agonist: 14; A1 inh: 0; GRK2 aptamer HTS: 0; VLA-4 inh: 3; NTR1 agonist: 50*; NTR1 ag confirm: 6

What do the screens show for `O=C(Nc1cccc(S(=O)(=O)N2CCCCC2)c1)c1ccc2c(=O)n3c(nc2c1)CCCCC3`?
Beta2AR agonist: 8; A1 inh: 0; GRK2 aptamer HTS: 0; VLA-4 inh: 11; NTR1 agonist: 43*; NTR1 ag confirm: 26

Results for Cc1ccc(C)c(S(=O)(=O)N2CCN(CC(=O)NC(=O)NCc3ccco3)CC2)c1 ?
Beta2AR agonist: -3; A1 inh: 0; GRK2 aptamer HTS: 0; VLA-4 inh: 4; NTR1 agonist: 1

What do the screens show for `CSCCC(NS(=O)(=O)c1ccc(Cl)cc1)C(=O)OCC(=O)c1c(C)[nH]c2ccccc12` (stereo unspecified)?
Beta2AR agonist: 4; A1 inh: 0; GRK2 aptamer HTS: 2; VLA-4 inh: 5; NTR1 agonist: 41*; NTR1 ag confirm: 25

How did O=C(N/C=N/OCc1ccc(Cl)cc1Cl)NOCc1ncc(C(F)(F)F)cc1Cl do in these assays?
Beta2AR agonist: -7; A1 inh: inconclusive; GRK2 aptamer HTS: 0; VLA-4 inh: 4; NTR1 agonist: 41*; NTR1 ag confirm: 12

Results for CC1=NOC(=O)/C1=C\c1ccc(-c2cc(Cl)ccc2Cl)o1 ?
Beta2AR agonist: 80*; A1 inh: 3; GRK2 aptamer HTS: 0; VLA-4 inh: 19; NTR1 agonist: 44*; NTR1 ag confirm: 65*

Results for COc1ccccc1N1CCN(S(=O)(=O)c2ccc(-n3cnnn3)cc2)CC1 ?
Beta2AR agonist: -10; A1 inh: -1; GRK2 aptamer HTS: 0; VLA-4 inh: 2; NTR1 agonist: 0

What do the screens show for `CC(NCC(=O)Nc1ccccc1C(=O)NC1CC1)c1ccco1` (stereo unspecified)?
Beta2AR agonist: 0; NTR1 agonist: 0

Results for CC(C)CN(C(=O)c1cccc(F)c1)c1c(N)n(CC(C)C)c(=O)[nH]c1=O ?
Beta2AR agonist: 5; A1 inh: 0; GRK2 aptamer HTS: 0; VLA-4 inh: 1; NTR1 agonist: 42*; NTR1 ag confirm: -1

How did COc1ccc(C(C[N+](=O)[O-])c2c(C)[nH]n(-c3ccccc3)c2=O)cc1 (stereo unspecified) do in these assays?
Beta2AR agonist: 13; A1 inh: -1; GRK2 aptamer HTS: 2; VLA-4 inh: 27; NTR1 agonist: 42*; NTR1 ag confirm: 25

How did COc1cccc(CN(C)C(=O)CSCC(=O)Nc2cc(C)on2)c1OC do in these assays?
Beta2AR agonist: 5; A1 inh: 0; GRK2 aptamer HTS: 0; VLA-4 inh: 20; NTR1 agonist: 0

What do the screens show for `Cc1ccccc1-n1c(C)nnc1SCc1cc(=O)oc2ccc3ccccc3c12`?
Beta2AR agonist: 6; A1 inh: 0; GRK2 aptamer HTS: 0; VLA-4 inh: -4; NTR1 agonist: -1

Results for Cc1ccc(NCC(=O)N2CCN(S(=O)(=O)c3ccccc3)CC2)cc1F ?
Beta2AR agonist: 4; NTR1 agonist: -2

Results for CCOC(=O)c1cc(-c2ccccc2)sc1NC(=O)C(C)Sc1nnc(N)s1 (stereo unspecified) ?
Beta2AR agonist: -15; A1 inh: 0; GRK2 aptamer HTS: 0; VLA-4 inh: 17; NTR1 agonist: 44*; NTR1 ag confirm: 25

How did O=c1/c(=C\c2cccc(O)c2)sc2nc(-c3ccccc3)c(-c3ccccc3)n12 do in these assays?
Beta2AR agonist: 13; A1 inh: 1; GRK2 aptamer HTS: 5; VLA-4 inh: -5; NTR1 agonist: 46*; NTR1 ag confirm: 41*

How did COc1ccc(C2=CCCC2)c(OC)c1 do in these assays?
Beta2AR agonist: 2

How did Oc1ccc(-c2nc3c4c(ncn3n2)-c2ccccc2CC42CCCC2)cc1 do in these assays?
Beta2AR agonist: 25; A1 inh: inconclusive; GRK2 aptamer HTS: 0; VLA-4 inh: 13; NTR1 agonist: 46*; NTR1 ag confirm: 32

Results for O=C(Nc1ccccc1)Nc1sccc1-c1nc2ccccc2s1 ?
Beta2AR agonist: 26; A1 inh: -1; GRK2 aptamer HTS: 0; VLA-4 inh: -18; NTR1 agonist: 9

What do the screens show for `OC1(c2cccc(C(F)(F)F)c2)CCN(Cc2nnnn2CCc2ccccc2)CC1`?
Beta2AR agonist: 13; A1 inh: -1; GRK2 aptamer HTS: 1; VLA-4 inh: 1; NTR1 agonist: 0

Results for CC(C=NNc1ccc([N+](=O)[O-])cn1)=Cc1ccccc1 ?
Beta2AR agonist: -2

How did CCc1ccc(NC(=O)COc2ccc(/C=C(/C#N)c3nc4ccccc4[nH]3)cc2OC)cc1 do in these assays?
Beta2AR agonist: 0; A1 inh: 1; GRK2 aptamer HTS: 0; VLA-4 inh: 10; NTR1 agonist: 52*; NTR1 ag confirm: -1

Results for C[C@H](NC(=O)c1nc[nH]c1C(=O)N[C@@H](Cc1ccccc1)C(=O)OC(C)(C)C)C(=O)OCc1ccccc1 ?
Beta2AR agonist: 0; A1 inh: 0; GRK2 aptamer HTS: 1; VLA-4 inh: 11; NTR1 agonist: 41*; NTR1 ag confirm: 14

What do the screens show for `COc1ccc(NC(=O)CS(=O)c2cccc(C(F)(F)F)c2)cc1` (stereo unspecified)?
Beta2AR agonist: -1; A1 inh: 0; GRK2 aptamer HTS: 1; VLA-4 inh: 4; NTR1 agonist: 2

Results for COc1ccc(CC(=O)Nc2cccc(-c3nnc(-c4cccc(C)c4)o3)c2)cc1OC ?
Beta2AR agonist: 17; A1 inh: -1; GRK2 aptamer HTS: 0; VLA-4 inh: -21; NTR1 agonist: 41*; NTR1 ag confirm: 58*

What do the screens show for `CCOC(=O)c1c(C)[nH]c(C)c1C(=O)COC(=O)c1ccc(S(=O)(=O)N(CC)CC)cc1`?
Beta2AR agonist: 0; A1 inh: 0; GRK2 aptamer HTS: 0; VLA-4 inh: 4; NTR1 agonist: 3

Results for O=C(NCc1ccccn1)Nc1ccccc1C(F)(F)F ?
Beta2AR agonist: 1; A1 inh: 2; GRK2 aptamer HTS: 2; VLA-4 inh: -7; NTR1 agonist: 1

Results for N=c1c(-c2nc3ccccc3[nH]2)cc(C(=O)c2cccs2)nn1-c1ccccc1 ?
Beta2AR agonist: -1; A1 inh: 2; GRK2 aptamer HTS: 0; VLA-4 inh: -5; NTR1 agonist: 52*; NTR1 ag confirm: -1

Compound activity: PubChem, several laboratories
